# Experimental data published in PubChem BioAssay.
# Calls of active or inactive are those of the source.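 How the source made its calls: active means aptamer binding inhibition above 30%, about 3 SD of noise from non-fluorescent compounds; inactive means inhibition at or below 30%.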
# Molecular target: Beta-adrenergic receptor kinase 1 (Homo sapiens) (UniProt P25098)
# Assay: GRK2 binders displacing RNA aptamer, biochemical, validation, human GRK2, bead flow cytometry (AID 488806)
# Conditions: bead-bound GRK2, FAM-aptamer displacement, at 10 µM, active compounds read high
# Chain of Beta-adrenergic receptor kinase 1 (Homo sapiens) (P25098 whole entry, looked up): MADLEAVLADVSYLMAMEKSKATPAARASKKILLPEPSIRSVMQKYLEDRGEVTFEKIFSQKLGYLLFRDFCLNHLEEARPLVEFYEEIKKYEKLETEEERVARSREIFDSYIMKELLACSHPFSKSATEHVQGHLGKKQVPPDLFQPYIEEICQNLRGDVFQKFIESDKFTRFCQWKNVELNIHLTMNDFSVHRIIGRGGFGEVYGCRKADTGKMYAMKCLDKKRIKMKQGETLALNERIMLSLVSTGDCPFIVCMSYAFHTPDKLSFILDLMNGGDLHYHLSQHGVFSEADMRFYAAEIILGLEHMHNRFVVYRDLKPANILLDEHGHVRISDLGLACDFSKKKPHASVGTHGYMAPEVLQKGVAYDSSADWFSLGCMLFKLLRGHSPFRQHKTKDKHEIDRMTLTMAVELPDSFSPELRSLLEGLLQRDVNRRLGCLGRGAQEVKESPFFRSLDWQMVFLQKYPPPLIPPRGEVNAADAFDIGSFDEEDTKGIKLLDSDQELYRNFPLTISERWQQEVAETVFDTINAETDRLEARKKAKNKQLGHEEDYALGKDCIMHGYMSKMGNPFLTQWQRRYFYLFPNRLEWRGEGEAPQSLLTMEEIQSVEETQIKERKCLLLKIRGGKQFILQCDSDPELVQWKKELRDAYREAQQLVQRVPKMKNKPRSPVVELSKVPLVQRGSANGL
row,SMILES,aptamer binding inhibition
1,Fc1ccc(-n2cc(CNCCc3ccccn3)c(-c3ccccc3Cl)n2)cc1,-3% (inactive)
2,CO[C@@]1(NC(=O)Cc2cccs2)C(=O)N2C(C(=O)O)=C(COC(N)=O)CS[C@@H]21,9% (inactive)
3,N#CCC(N)=C(C#N)C#N,9% (inactive)
4,O=C(OCCN1CCOCC1)c1cccs1,2% (inactive)
5,CC(=O)c1cc2c(cc1NC(=O)c1ccco1)OCCO2,1% (inactive)
6,CC(C)NS(=O)(=O)c1ccc(OCC(=O)Nc2cccc(F)c2)cc1,3% (inactive)
7,COc1ccc2[nH]c(CN3CCN(CC(C)C)C(CCO)C3)c(C)c2c1 (centres undefined),3% (inactive)
8,Cc1ccsc1C1NC(=O)c2ccccc2N1 (centres undefined),1% (inactive)
9,Fc1ccc(NC(=S)Nc2ccccc2Cl)cc1,3% (inactive)
10,CCN1C(=O)C(CC(=O)Nc2ccc(F)cc2)N(Cc2ccco2)C1=S (centres undefined),5% (inactive)
11,Cc1ccc2c(c1C)NC(C(=O)O)C1CC=CC21 (centres undefined),34% (active)
12,c1cc(-c2ccncc2)ccn1,4% (inactive)
13,NS(=O)(=O)c1ccc(CCNC(=O)C2CCCN2C(=O)OCc2ccccc2)cc1 (centres undefined),-8% (inactive)
14,CC(C)CN1CCN(Cc2cccn2-c2ccccn2)CC1CCO (centres undefined),-2% (inactive)
15,CC(C)COCC(CN(Cc1ccccc1)c1ccccc1)N1CCCC1 (centres undefined),-2% (inactive)
16,CS(=O)(=O)NCc1ccc(C(=O)NCc2ccccc2)cc1,-8% (inactive)
17,COc1cc(NC(=S)NN2CCN(C)CC2)cc(OC)c1OC,3% (inactive)
18,CC(=O)[C@@H]1[C@@H](C(=O)c2ccc(C)cc2)[C@]2(C(=O)Nc3ccccc32)[C@H]2C=Cc3cc(F)ccc3N12,4% (inactive)
19,COC(=O)c1ccc(NC(=O)c2ccccc2SC)cc1,2% (inactive)
20,O=C(Nc1nc2ccccc2s1)c1ccc(F)cc1,3% (inactive)

row,SMILES,aptamer binding inhibition
1,CC(=O)N1c2ccccc2C(C)=CC1(C)C,2% (inactive)
2,CCC(=O)Oc1ccc(C(=O)Nc2ccc([N+](=O)[O-])cc2)cc1,5% (inactive)
3,C[C@]12CC[C@@H]3c4ccc(O)cc4CC[C@H]3[C@@H]1CC[C@@H]2O,1% (inactive)
4,C=CCNc1nc2c(c(=O)n(C)c(=O)n2C)n1CC(=C)C,3% (inactive)
5,COc1ccc(CN2CCCCC2C(=O)Nc2ccc(OC)c(OCC(C)C)c2)cc1OC (centres undefined),2% (inactive)
6,Cn1cc(C2N3CC4(C)CN2CC(C)(C3)C4=O)c2ccccc21 (centres undefined),2% (inactive)
7,Cc1ccc2nc(NC3=NC(CC(=O)O)C(=O)N3)nc(C)c2c1 (centres undefined),2% (inactive)
8,Cc1ccc(C2CC(=O)C(C=NCCN3CCN(CC(=O)Nc4cc(C)cc(C)c4)CC3)=C(O)C2)cc1 (centres undefined),-3% (inactive)
9,NC(N)=NC(=O)Cc1c(Cl)cccc1Cl,-1% (inactive)
10,O=C(CCSc1ccccc1)N1CCCC1,5% (inactive)
11,O=C(Nc1ccc(F)c([N+](=O)[O-])c1)c1ccc2c(c1)OCCO2,2% (inactive)
12,Nc1ccc2cn[nH]c2c1,-1% (inactive)
13,CCN(CC)CC#CCOC(=O)C(O)(c1ccccc1)C1CCCCC1 (centres undefined),4% (inactive)
14,CC(C)CN1CCN(Cc2ccc(C#CC(C)(C)O)cc2)CC1CCO (centres undefined),0% (inactive)
15,Cc1ccccc1NC(=O)NCCc1c[nH]c2ccccc12,2% (inactive)
16,C#CCN1C(=O)C(O)(c2c(C)[nH]c3ccccc23)c2ccccc21 (centres undefined),3% (inactive)
17,Cc1ccc(S(=O)(=O)N2CCC(C(=O)N[C@@H](C)C(=O)NC3CCS(=O)(=O)C3)CC2)cc1 (some centres undefined),4% (inactive)
18,CCNC(=O)c1c(N)sc2c1CCCCC2,1% (inactive)
19,COc1ccccc1C(=O)Oc1ccc2c(c1)O/C(=C\c1ccncc1)C2=O,-1% (inactive)
